From ChEMBL document CHEMBL3988442, “University of Dundee, Small-Polar-MMV Screening Library” (2021)
The whole screen tested about 48,000 compounds, of which about 13,000 (27%) showed an effect of 50% or more. The list shows a part of the results.

tested on: Wolbachia pipientis; test: Anti-Wolbachia Cell-Based Screen; assay type: functional; set-up: scale not given: in the data most compounds retested in dose-response had high values; conditions: 5 µM

| Compound | Percent Effect |
| --- | --- |
| CN(CCc1ccccn1)c1cc(N2CCCCC2)ncn1 | -10.66% |
| Cc1ccc(C(=O)NCCCS(=O)(=O)c2ccccc2)c(=O)[nH]1 | 14.19% |
| O=C(Cn1cccnc1=O)NCCc1ccc2c(c1)OCCO2 | 1.93% |
| CN(C(=O)c1ccco1)C1CCC(NC(=O)OC(C)(C)C)CC1 (centres undefined) | -29.92% |
| Cc1cc(NC(=O)Cn2cnc(-c3cccs3)cc2=O)no1 | 10.41% |
| CCn1cc2c(n1)CN(Cc1cnn(C)c1)CC2COCC1CC1.O=C(O)C(F)(F)F (centres undefined) | 12.58% |
| Cc1cc(CN2CCC(c3cc(Cc4ccccc4)n[nH]3)CC2)[nH]n1 | 25.91% |
| CCN1Cc2ccccc2CC2(CCN(CC(=O)O)CC2)C1=O.O=C(O)C(F)(F)F | 108.1% |
| Cc1cccc(N2CCOCC3(C2)CN(c2ccoc2)C(=O)CO3)n1.O=C(O)C(F)(F)F (centres undefined) | 101.1% |
| O=C(NC1CC1)[C@H]1[C@@H]2CN(Cc3ccc(-c4ccn[nH]4)s3)C[C@@H]21 | -3.84% |
| Cc1nc(CN(C)C2CCN(Cc3ccc(Cl)s3)C2)no1 (centres undefined) | 99.87% |
| Cc1ccccc1C1CCN(CCn2cc(-c3nccn3C)nn2)C1 (centres undefined) | -7.795% |
| CCNC(=O)NC(=O)CNC(C)(CC)c1nccs1 (centres undefined) | 7.409% |
| Cc1ccc(CNC(=O)CCN2CCOC(C(F)(F)F)C2)cc1 (centres undefined) | -2.283% |
| CCN(CC)c1ncc(Cl)c(C(=O)NC2CCC(O)CC2)n1 (centres undefined) | -11% |
| CC(C)S(=O)(=O)c1nnc(CCNC(=O)OC(C)(C)C)o1 | 16.12% |
| c1ccc2oc(N3CCCC3Cn3cncn3)nc2c1 (centres undefined) | 106.1% |
| CCC(=O)NC(Cc1cc(N(C)C)nc(C2CC2)n1)c1ccccc1 (centres undefined) | 105% |
| CC(NC(=O)NCCCOC1CCCCC1)c1nncn1C (centres undefined) | 12.39% |
| CCCN(C(=O)c1csnn1)C1CCCN(Cc2ccccc2)C1 (centres undefined) | 2.292% |
| O=C(O)C(F)(F)F.O=C(O)C(F)(F)F.O=C(c1ccncc1)N1CC[C@@H]2[C@@H](CC1)OCCN2c1cccnc1 | -4.707% |
| CCC(C)NC(=O)c1cc(S(=O)(=O)N(C)C)c(C)s1 (centres undefined) | 107% |
| Cc1cc(F)ccc1N1CCC(N2C[C@@H](C)[C@@](C)(O)C2)CC1 | -24.61% |
| CC(C)(C)c1ccc(S(=O)(=O)CCNC(=O)c2cnccn2)cc1 | -1.994% |
| Fc1cccc(-c2nc(CN3CCOC(Cn4cccn4)C3)co2)c1 (centres undefined) | 1.83% |

| Compound | Percent Effect |
| --- | --- |
| CCC(CNS(=O)(=O)c1c[nH]cn1)Oc1ccccc1F (centres undefined) | -7.945% |
| COC1CCN(S(=O)(=O)N2CCC3(CCCNC3=O)C2)CC1 (centres undefined) | 4.322% |
| CCc1nccn1-c1cncc(C2CCCN2Cc2cccnc2)n1 (centres undefined) | -2.141% |
| CSc1nsc(NC(=O)c2cc(C3CC3)nn2C)n1 | 105.4% |
| NC1CCN(C2CCN(c3ccc(-c4ccco4)cc3)CC2)CC1 | -26.06% |
| O=C(Nc1cccn(CC(F)(F)F)c1=O)c1ccncc1F | -0.2014% |
| CS(=O)(=O)N1CCCCC1CCc1ccc(O)cc1 (centres undefined) | 6.219% |
| CC(C)n1c(C(=O)N2CCCC2)nc2c1CCN(c1ncccn1)C2 | -6.562% |
| O=C(Cc1cccnc1)N1CCC(c2nnc(-c3ccccn3)o2)CC1 | 116.7% |
| CCCc1nnc(NC(C)c2ccc3c(c2)OCCO3)o1 (centres undefined) | 16.29% |
| COc1ccc(CN2CCC3(CC(=O)N(c4cccc(F)c4)C3)C2)cc1.O=C(O)C(F)(F)F (centres undefined) | 28.15% |
| CCN(C(=O)C1CC1)C(c1cccnc1)c1ccc2c(c1)CCO2 (centres undefined) | -9.628% |
| CCCc1noc(CCC(=O)NC(C)c2nnc3n2CCCCC3)n1 (centres undefined) | -7.808% |
| CNc1cc(C)nc(N2CCC3(CC2)[C@H](O)C[C@@H]3OCCO)n1 | 4.937% |
| CCC1CN(C)c2ccccc2CN1C(=O)c1c[nH]c(=O)cc1C (centres undefined) | 123.4% |
| CN1CC2(COCCN(C(=O)c3ccco3)C2)OCC1=O (centres undefined) | -13.58% |
| CSCCN(C)Cc1ccc(F)cc1C#N | -7.692% |
| COc1c(CNCCNC(=O)Cc2ccc(F)cc2)c(C)nn1C | -0.8821% |
| CCC1C=CCN1C(=O)c1cc(COc2ccccc2OC)[nH]n1 (centres undefined) | 105.4% |
| CC(C)N1CCCC(C(=O)NC(C)(C)c2nnc(N)s2)C1 (centres undefined) | -13.81% |
| COc1ccc(S(=O)(=O)NC(=O)COC2CCCCC2)cc1C | 99.33% |
| Cc1cc(C(F)(F)F)nc(CNC(=O)CCC2CCCCN2C)n1 (centres undefined) | -1.594% |
| CC(=O)c1cccc(OCCCC(=O)NC(C#N)CC(C)C)c1 (centres undefined) | -6.212% |
| NS(=O)(=O)CCNC(=O)C1(c2ccccc2)CC1 | -12.67% |
| CN(Cc1ccco1)C(=O)CN1CCCC1Cn1cncn1 (centres undefined) | 107% |

| Compound | Percent Effect |
| --- | --- |
| CC(=O)NCCc1cn(-c2cc(F)ccc2C)cn1 | 0.929% |
| CCN1CCN(C2(C(=O)NC3CCCC3)Cc3ccccc3C2)CC1 | 34.09% |
| Clc1ccc(OCCCN2CCOC(Cn3cncn3)C2)cc1 (centres undefined) | 88.34% |
| OCc1cc2ccccc2nc1NCC1CC1 | 2.516% |
| COc1c(C2CCCN2C(=O)c2ccc(Cl)o2)c(C)nn1C (centres undefined) | 6.578% |
| Cc1cc(C)n(CC2CCCCN2CC(=O)N(C)Cc2ccco2)n1 (centres undefined) | -0.03535% |
| O=S1(=O)COCCN1Cc1ccc(Cl)c(F)c1 | -18.76% |
| Cc1ccc(S(=O)(=O)NCCNC(=O)c2cncnc2C)cc1 | 2.217% |
| COc1cccc(C2CN(CCc3ccncc3)CCO2)c1 (centres undefined) | 114.5% |
| COC(=O)c1ccc(S(=O)(=O)NCC(C)(O)c2cccs2)cc1 (centres undefined) | -7.069% |
| NC(=O)CCC1CCCN(Cc2cnc(N3CCCCC3)nc2)C1 (centres undefined) | 104.2% |
| CCC(=O)N1CC[C@@H]2[C@H](CC1)N(Cc1cccc(C)n1)CCS2(=O)=O.O=C(O)C(F)(F)F | -0.9694% |
| Cc1ncc(-c2ccnc(NCCO)n2)c(C2CCCCC2)n1 | 70.45% |
| O=S1(=O)CCC(c2nnc(-c3cnc4onc(C5CCCC5)c4c3)o2)C1 (centres undefined) | -3.167% |
| N#Cc1cccc(S(=O)(=O)NC2CCN(CC(F)(F)F)C2)c1 (centres undefined) | 11.74% |
| CN(Cc1cccnc1)C1CC2(CCN(c3ncc(F)cn3)CC2)C1.O=C(O)C(F)(F)F.O=C(O)C(F)(F)F | -6.301% |
| COCCN(Cc1ccccc1Cl)C(=O)c1c(C)cc(C)[nH]c1=O | 2.486% |
| COCCn1cc(C(=O)N2CCCC2c2ccccc2C)ccc1=O (centres undefined) | -35.63% |
| NC(=O)c1cc(C2CCCN(Cc3ccc4c(c3)OCCO4)C2)n[nH]1 (centres undefined) | 95.83% |
| Cc1nnc(CN2CCCC2c2ccc3c(c2)OCCCO3)n1C (centres undefined) | -16.28% |
| O=C(Nc1cccnc1)NC1CCN(c2ccccc2OC(F)F)C1 (centres undefined) | -19.82% |
| CCc1c(C)nc(C2CCCN2C(=O)c2cc(C)no2)nc1O (centres undefined) | 101.8% |
| CCN(CC)c1ccc(CNC(=O)c2ccccn2)cn1 | 19.52% |
| COc1cc(CN2C[C@H](OC)[C@]3(CCCO3)C2)ccc1F | 93.9% |
| O=C(C1CC1)N1CCC(Nc2nc(O)cc(-c3ccsc3)n2)CC1 | 99.22% |

| Compound | Percent Effect |
| --- | --- |
| CCn1ccnc1-c1nc2cc(S(=O)(=O)N3CCCC3)ccc2n1C | -1.841% |
| CCCS(=O)(=O)Nc1ccc2c(c1)OCC(C)(C)C(=O)N2C | -9.167% |
| O=C(NCC[S+]([O-])c1ccccc1)NCC(F)(F)F (centres undefined) | -2.779% |
| CCOC(=O)C1(Cc2cccc(OC)c2)CCCN(Cc2ncc[nH]2)C1 (centres undefined) | 25.22% |
| CC(C)c1ccc(CNC(C)c2ccc(S(C)(=O)=O)cc2)cc1 (centres undefined) | 0.134% |
| O=S(=O)(NC1CCN(CC(F)(F)F)C1)c1cc(F)cc(F)c1 (centres undefined) | -11.02% |
| N#Cc1ccc(N2CCCN(CC(=O)N3CCC3)CC2)cc1 | 4.301% |
| CCCc1nc(CNc2cccc(C(=O)N3CCCC(O)C3)c2)no1 (centres undefined) | 1.271% |
| CNC(=O)NC(=O)COc1c(C(C)=O)ccc(Cl)c1Cl | 18.02% |
| Cc1noc(C)c1CCC(=O)NC(C)c1nnc2n1CCC2 (centres undefined) | -11.45% |
| COC(=O)N1CCCCC1C(=O)N(C)Cc1cc(-c2cccnc2)no1 (centres undefined) | -13.17% |
| Cl.c1nc(N2CCOCC2)ncc1-c1cncn1CCCN1CCCCC1 | 140.4% |
| Cc1nc(CN(C)C2CCN(Cc3cccc(F)c3)C2)no1 (centres undefined) | 130.9% |
| CN(Cc1ccccc1)CC1CC2(CO1)CN(Cc1cnn(C)c1)C2 (centres undefined) | -2.148% |
| O=C(C1CC2(CCNCC2)CN1)N1CCN(c2cccc(Cl)c2Cl)CC1 (centres undefined) | 3.67% |
| N#Cc1cccc(OCCCN2CCN(C(=O)c3ccoc3)CC2)c1 | -11.27% |
| CN(C(=O)c1ccc(Cl)c(S(C)(=O)=O)c1)c1ccccc1 | -9.214% |
| Cc1cnccc1N1CCCN(C(=O)CCCS(N)(=O)=O)CC1 | 5.967% |
| O=C(COC1CCCC1)N1CCCC1c1noc(C2CC2)n1 (centres undefined) | -26.64% |
| O=C1N(c2cccc(Cl)c2)Cc2nc(=O)[nH]n21 | -8.298% |
| COC(=O)c1ccc(CN2CCC(c3n[nH]c(C)n3)CC2)s1 | 96.4% |
| Cc1ccc(C(=O)N2CCC(c3nccn3Cc3ccncc3)CC2)s1 | -4.938% |
| Cn1ccnc1SCCNC(=O)CC1CCc2ccccc21 (centres undefined) | -4.259% |
| CN1CCCC1c1nnc2n1CCN(S(=O)(=O)c1ccccc1Cl)CC2 (centres undefined) | 104.7% |
